{
  "source": "PubChem BioAssay (NCATS)",
  "note": "Records with an inconclusive call do not appear. The source made the active and inactive calls. Calls follow the shape of the dose curve; as a rule, active = well fitted inhibition curve with a large enough effect; inconclusive = small, poorly fitted or top-dose-only effect; inactive = flat fitted curve, though single readings scatter. Where a SMILES comes first, the peptide text is derived from it.",
  "data": [
    {"system": "NIH3T3", "assay": "qHTS assay to identify novel small-molecules to repurpose for Merkel cell carcinoma treatment (AID 1296009); also: nearly all actives have a fitted effect of over 60% in size", "conditions": "MCC and control cell lines, CellTiter-Glo viability, 72 h; at 44.8 µM (top of the series) unless noted", "outline": "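Cells were incubated with compound for 72 hr at 37 degree celsius before CellTiter-Glo addition. Luminescence was normalized with no-cell wells as full cytotoxicity and DMSO as baseline.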", "values": [
      {"smiles": "Nc1nc(CC(=O)Nc2ccc(CCNCC(O)c3ccccc3)cc2)cs1", "note": "(stereo not drawn)", "outcome": "inactive"},
      {"smiles": "COc1ccc([C@@H]2N[C@H](C(=O)O)Cc3c2[nH]c2ccccc32)cc1CN1CCN(c2ccccc2F)CC1", "outcome": "inactive"},
      {"smiles": "CC1NC(=O)CNC(=O)C(C(C)C)NC(=O)C2CCCN2C(=O)C(C(C)C)NC(=O)C(Cc2c[nH]c3ccccc23)NC1=O", "note": "(stereo not drawn) (cyclo(GAWVPV); configuration not given here)", "outcome": "inactive [at 17.4 µM]"},
      {"smiles": "CC(C)(C)c1cc(CN2CCN(CC(O)c3ccc(Cl)cc3)CC2)cc(C(C)(C)C)c1O", "note": "(stereo not drawn)", "outcome": "inactive"},
      {"smiles": "CC[C@@H](c1ccc(F)c(F)c1)n1c(C(=O)OC)c(-c2ccno2)[nH]c1=S", "outcome": "inactive"},
      {"smiles": "O=C(O)C[C@H]1CCC(=O)[C@@H]1C/C=C\\CCOC1OC(CO)C(O)C(O)C1O", "note": "(stereo partly drawn)", "outcome": "inactive"},
      {"smiles": "N#Cc1ccc2[nH]c(O)c(-c3ccc(CN4CCOCC4)cn3)c2c1", "outcome": "inactive"},
      {"smiles": "C=Cc1cc(O)cc2nc(-c3ccc(O)c(F)c3)oc12", "outcome": "inactive"},
      {"smiles": "COc1ccc(C(OC2OC(CO)C(O)C(O)C2O)C(C)O)cc1", "note": "(stereo not drawn)", "outcome": "inactive"},
      {"smiles": "CC1CCC2(C(=O)OC3OC(COC4OC(CO)C(O)C(O)C4O)C(O)C(O)C3O)CCC3(C)C(=CCC4C5(C)CCC(O)C(C)(C(=O)O)C5CCC43C)C2C1(C)O", "note": "(stereo not drawn)", "outcome": "inactive [at 9.27 µM]"},
      {"smiles": "Cc1cc(N2CCCCC2)nc2ccccc12", "outcome": "inactive"},
      {"smiles": "C=CC1(C)CC2=CCC3C(C)(C(=O)O)CCCC3(C)C2CC1OC(C)=O", "note": "(stereo not drawn)", "outcome": "inactive"},
      {"smiles": "Cc1cc(Nc2ncc(Cl)c(Nc3ccccc3S(=O)(=O)C(C)C)n2)c(OC(C)C)cc1C1CCNCC1", "outcome": "inactive"}
    ]}
  ]
}
